G9a inh: G9a (human) methyltransferase inhibition; Q96KQ7; G9a H3K9 monomethylation, AlphaScreen, 2 h; Potency, µM (top dose mostly 102 µM), inactives show at the top dose activity, negative = inhibition, most hits filed as inhibitors; 8.8% of 350,000 active; note: % is set by controls: 0 for no effect and ±100 for the full control effect; nearly all actives have a fitted effect of over 75% in size
Target sequence (Q96KQ7 913-1193 limits assumed): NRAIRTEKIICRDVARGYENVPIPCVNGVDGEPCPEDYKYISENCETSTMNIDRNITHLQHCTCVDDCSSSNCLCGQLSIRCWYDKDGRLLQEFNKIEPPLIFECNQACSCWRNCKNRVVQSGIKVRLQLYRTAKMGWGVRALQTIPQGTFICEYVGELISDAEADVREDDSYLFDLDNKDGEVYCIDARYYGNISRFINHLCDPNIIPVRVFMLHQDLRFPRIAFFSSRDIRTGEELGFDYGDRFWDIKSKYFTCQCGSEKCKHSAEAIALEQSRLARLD
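Chemiluminescent proximity detection of H3K9 monomethylation, read after 10 min bead incubation in the dark. Reaction: 20 nM G9a, 500 nM biotin-H3K9 peptide, 20 uM SAM cofactor, 2 h, room temperature, following 15 min enzyme-compound preincubation.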
BAZ2B block: blocks human BAZ2B; Q9UIF8; AlphaScreen BAZ2B-H3K14Ac peptide displacement; Potency, µM (titrated, usually from 114 µM), for the others: at the top dose activity change, negative = inhibition, hits mostly inhibitors; 4.4% of 360,000 active; AID 504333; note: % is set by controls: 0 for no effect and ±100 for the full control effect; nearly all actives have a fitted effect of over 60% in size
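Multi-concentration screen (max 110 uM) measuring displacement of acetylated histone H3 peptide from BAZ2B by AlphaScreen, using 50 nM protein, 50 nM peptide and 10 ug/mL streptavidin donor plus Ni-chelate acceptor beads.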
L3MBTL1 block: blocks human L3MBTL1. Potency, µM (titrated, usually from 57.1 µM), for the others: at the highest dose activity, negative = inhibition, most hits filed as inhibitors. Q9Y468. AlphaScreen L3MBTL1–H3K9me1 peptide binding. 0.66% of 230,000 active; note: % is set by controls: 0 for no effect and ±100 for the full control effect; nearly all actives have a fitted effect of over 60% in size
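L3MBTL1 50 nM + b-AHA-H3(1-15)K9me1 75 nM, 30 min RT; compound added, 30 min RT; streptavidin donor/Ni-chelate acceptor beads 10 ug/mL each final, 30 min RT dark; AlphaScreen read.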
HP1b chromo inh: HP1-beta chromodomain-methylated histone interaction inhibition | AID 540317 | 0.56% of 390,000 active | P83916 | Potency, µM (titrated, usually from 114 µM), without a hit: at the top dose activity change, negative = inhibition, hits mostly inhibitors | AlphaScreen HP1-beta / biotin-H3K9me3 peptide binding; note: nearly all actives have a fitted effect of over 70% in size
Target sequence (P83916 whole entry, looked up): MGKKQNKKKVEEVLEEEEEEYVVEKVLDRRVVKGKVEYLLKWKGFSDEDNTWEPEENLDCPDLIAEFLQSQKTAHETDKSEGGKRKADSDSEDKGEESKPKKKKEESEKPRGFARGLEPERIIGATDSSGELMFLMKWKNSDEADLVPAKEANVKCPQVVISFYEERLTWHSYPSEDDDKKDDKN
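AlphaScreen: HP1-beta (50 nM) preformed 30 min with biotin-H3(1-18)K9me3 peptide (50 nM) in PBS pH 7.4, 0.01% Tween-20. Compound added for 30 min at RT, then streptavidin donor/nickel chelate acceptor beads (10 ug/mL) for 30 min.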
JMJD2A Tudor: inhibitors of human JMJD2A Tudor domain; O75164; AlphaScreen JMJD2A-Tudor / H3K4me3 peptide binding; Potency, µM (doses to about 114 µM), inactives show at the top dose activity change, negative = inhibition, most hits filed as inhibitors; 4.4% of 390,000 active; AID 504339; note: % is set by controls: 0 for no effect and ±100 for the full control effect; nearly all actives have a fitted effect of over 50% in size
An asterisk follows results filed as active; ? = inconclusive; nt = no result shown; [ ] = another dose, or the depositor's remark. This is a sample that favours compounds with a hit; in the whole collection about 11% have one here. Calls come from the whole dose curve; as a rule, active = well fitted inhibition curve with a large enough effect; inconclusive = small, poorly fitted or top-dose-only effect; inactive = no such curve, though single readings can be large or run the other way. Potency is the fitted concentration of half-maximal effect.

SMILES | G9a inh | BAZ2B block | L3MBTL1 block | HP1b chromo inh | JMJD2A Tudor
Cc1ccc(N2C(=O)c3cccc4c(C(=O)O)ccc(c34)C2=O)cc1 | -51% | -30% | 2% | nt | nt
COc1ccc(C2=Nn3c(nnc3-c3cc(OC)ccc3OC)SC2)c(OC)c1 | nt | nt | nt | nt | 79µM*
Cc1cccc(C)c1NC(=O)c1cc(S(=O)(=O)N2CCc3ccccc3C2)ccc1F | 9%[59 µM] | -8% | nt | 34% | -22%
Cc1c(Cl)c(C(F)F)nn1CC(=O)NC1C(=O)N2C(C(=O)O)=C(CSc3nnnn3C)CSC12 (stereo not drawn) | 28µM* | -38% | nt | 7% | -30%
COC(=O)/C=C1\N/C(=N\c2nc(C)cc(C)n2)N(c2ccc(Cl)cc2)C1=O | nt | -8% | -1% | 8% | 20µM*
COc1ccc(/C=C/C(=O)NC(=S)NNC(=O)c2c(-c3ccccc3)noc2C)cc1 | ? | 6% | 7% | -9% | -11%
Cc1ccc(C)c(-n2c(N)c(C(N)=O)sc2=S)c1 | ? | -5% | 23% | -17% | -32%
CCCNC(=O)C1CCC(CNS(=O)(=O)c2ccc3c(c2)N(C(C)=O)CCO3)CC1 (stereo not drawn) | 17%[59 µM] | -2% | nt | 16% | -18%
CCOc1cc(C(=O)N2CC(=O)Nc3ccc(F)cc3C2c2ccccc2)cc(OCC)c1OCC (stereo not drawn) | 10%[59 µM] | 3% | nt | 10% | -21%
O=C(NCc1ccccc1)c1ccc(S(=O)(=O)N2CCCC2)cc1 | -4%[12.7 µM] | 2% | nt | 19% | -22%
COc1ccc(OC)c(CNC(=O)CCc2cn(C)c3ccccc23)c1 | ? | -28% | nt | 4% | ?
Cc1cccc(N2C(=O)C(O)=C(C(=O)c3cccs3)C2c2ccccc2)n1 (stereo not drawn) | -49% | -16% | 4% | 47% | -6%
CCN(C(=O)Cn1nc(C)c([N+](=O)[O-])c1C)C1CCS(=O)(=O)C1 (stereo not drawn) | 26%[0.501 µM] | 15% | 5% | 48% | -4%
COC(=O)c1ccc(C2/C(=C(\O)c3ccc4c(c3)OCCO4)C(=O)C(=O)N2CCCN2CCOCC2)cc1 (stereo not drawn) | ? | -14% | nt | 34% | -5%
Cc1ccc(C(=O)NCCc2ccc(Cl)cc2)cc1-n1c(C)nc2cccnc21 | 8%[59 µM] | -4% | nt | 53% | 7%
COc1ccc(NC(=O)CN(C)C(=O)c2ccc(N3CCCCCC3)c([N+](=O)[O-])c2)cc1 | 50µM* | -9% | -9% | -24% | ?
O=C(NCCCn1ccnc1)Nc1cccc(Cl)c1 | -2%[59 µM] | 25µM* | ? | 32% | 45µM*
Cc1ccc(-c2csc(N3CCC[C@@H]3C(=O)NCCn3c(C(F)(F)F)nc4ccccc43)n2)cc1 | ? | ? | -6% | -14% | ?
CCN(CCCNC(=O)C1CCC(=O)N1Cc1ccc(F)cc1)c1cccc(C)c1 (stereo not drawn) | ? | ? | -3% | 3% | -26%
O=[N+]([O-])c1ccc2c(c1)N([O-])C1(CCCCC1)[N+]2=O | nt | 40µM* | -3% | ? | ?
Cc1cccc(NC(=O)CSc2ccc(-c3ccccn3)nn2)c1C | 7% | 2.8µM* | nt | 28% | 8.9µM*
CC(=O)c1ccc(-n2c(CCC(=O)O)ccc2-c2ccccc2)cc1 | -14%[2.33 µM] | -20% | nt | 7% | -7%
COc1cccc(CN(C(=O)c2oc3cc(C)ccc3c2C)C2CCS(=O)(=O)C2)c1 (stereo not drawn) | -22%[59 µM] | -24% | nt | 25% | -17%
CCC(=O)Nc1sc(C(=O)OC)c(C)c1C(=O)OC | 28µM* | 19% | 7% | -15% | -17%
CC(C)Oc1ccc(CNC(=O)c2sc3ncccc3c2-n2cccc2)cc1 | -3%[59 µM] | 2% | nt | 13%[57 µM] | -1%
SMILES | G9a inh | BAZ2B block | L3MBTL1 block | HP1b chromo inh | JMJD2A Tudor
COc1ccc(-c2noc(CN3CCCC(OCc4ccccn4)C3)n2)cc1 (stereo not drawn) | 50µM* | -20% | -1% | 21% | -24%
Cc1ccc(NC2=C(N3CCCCC3)C(=O)c3ccccc3C2=O)cc1 | 5.6µM* | -28% | -10% | ? | 14µM*
CN(C)c1ccc(C(=O)C(=O)c2ccccc2)cc1 | ? | ? | nt | 5% | ?
COc1ccccc1NS(=O)(=O)c1cc(NC(=O)CCNC(C)=O)ccc1N1CCCCC1 | 4%[0.501 µM] | -30% | -9% | -10% | ?
CN1CCN(c2oc(-c3ccccc3)nc2S(=O)(=O)c2ccc(Br)cc2)CC1 | nt | 35µM* | nt | ? | 56µM*
O=C1Nc2ccccc2C1C(C[N+](=O)[O-])c1ccccn1 (stereo not drawn) | 35µM* | ? | nt | 49% | -14%
CCOC(=O)c1cc(S(=O)(=O)N2CCN(c3cccc(C)c3C)CC2)[nH]n1 | 10µM* | ? | nt | -2%[57 µM] | -31%
